A short description of this assay: qHTS drug screen for cell cycle checkpoint inhibitors in PARPi-resistant BRCA-mutant ovarian cancer cell lines. (AID 1963452). The conditions noted are these: PEO1/OlaR viability, CellTiter-Glo luminescence, 96 h; for Z-AUC: stronger effect = lower value. The source says:
Women's Malignancies Branch, Center for Cancer Research (CCR),
National Cancer Institute (NCI), National Institutes of Health (NIH), Bethesda, MD
Poly (ADP-ribose) polymerase inhibitors (PARPis) have changed the treatment paradigm in breast cancer gene (BRCA) - mutant high-grade serous ovarian carcinoma (HGSC). However, most patients eventually develop resistance to PARPis, highlighting an unmet need for improved therapeutic strategies. Using high-throughput drug screens, we identified ataxia telangiectasia and rad3-related protein/checkpoint kinase 1 (CHK1) pathway inhibitors as cytotoxic and further validated the activity of the CHK1 inhibitor (CHK1i) prexasertib in PARPi-sensitive and -resistant BRCA-mutant HGSC cells and xenograft mouse models. CHK1i monotherapy induced DNA damage, apoptosis, and tumor size reduction. We then conducted a phase 2 study (NCT02203513) of prexasertib in patients with BRCA-mutant HGSC. The treatment was well tolerated but yielded an objective response rate of 6% (1 of 17; one partial response) in patients with previous PARPi treatment. […] BRCA reversion mutation in previously PARPi-treated BRCA-mutant patients was not associated with resistance to CHK1i.
Among others, 1082 oncology drugs, both approved and investigational, were prioritized based on their status in clinical trial development. […] Drugs with average Z-AUC values less than -1.0 in all three cell lines were classified as "hits" resulting in 151 oncology drug hits. The screen also confirmed cross-resistance between olaparib and other PARPis (rucaparib, niraparib, and talazoparib) in PARPi-resistant PEO1/OlaR and PEO4.
[1] G. L. Lin, K. M. Wilson, M. Ceribelli, B. Z. Stanton, P. J. Woo, S. Kreimer, E. Y. Qin, X. Zhang, J. Lennon, S. Nagaraja, P. J. Morris, M. Quezada, S. M. Gillespie, D. Y. Duveau, A. M. Michalowski, P. Shinn, R. Guha, M. Ferrer, C. Klumpp-Thomas, S. Michael, C. McKnight, P. Minhas, Z. Itkin, E. H. Raabe, L. Chen, R. Ghanem, A. C. Geraghty, L. Ni, K. I. Andreasson, N. A. Vitanza, K. E.Warren, C. J. Thomas, M. Monje, Therapeutic strategies for diffuse midline glioma from high-throughput combination drug screening. Sci. Transl. Med. 11, (2019).
[2] T. M. Yamamoto, A. McMellen, Z. L. Watson, J. Aguilera, R. Ferguson, E. Nurmemmedov, T. Thakar, G. L. Moldovan, H. Kim, D. M. Cittelly, A. M. Joglar, E. P. Brennecke, H. Wilson, K. Behbakht, M. J. Sikora, B. G. Bitler, Activation of Wnt signaling promotes olaparib resistant ovarian cancer. Mol. Carcinog. 58, 1770 - 1782 (2019).
PROTOCOL TABLE (as described by Inglese J, Shamu CE and Guy RK. 2007)
SEQUENCE No. (e.g., 1, 2, 3, etc.); […] (e.g., Cells, Incubation, Reagent, etc.); VALUE; DESCRIPTION.
1; Compounds; 20nL; 1536-well white tissue culture-treated plates.
2; Cells; 5 uL; PEO1, PEO4, and PEO1/OlaR cells at 600 cells per well.
3; Incubation; 96 hr; 37C, 95% humidity, 5% CO2.
4; Reagent; 3 uL; CellTiter-Glo (Promega).
5; Incubation; 15 min; room temperature.
6; Detection; Luminescence, PHERAstar (BMG Labtech) plate reader.
NOTES (numbers refer to Sequence numbers above)
1. MIPE 5.0 compounds were acoustically dispensed by Echo Acoustic Liquid Handler (Beckman Coulter Life Sciences). Each compound was plated at an 11-point concentration range with 1:3 dilution. Bortezomib, a proteasome inhibitor (final concentration, 20 uM), was used as a positive.
2. PEO1, PEO4, and PEO1/OlaR were trypsinized and dispensed in 5 uLof growth medium using a Multidrop Combi dispenser at a density of 600 cells per well to allow compounds to be present during the exponential growth phase.
3. Plates were incubated for 96 hours at standard incubator conditions and covered by a stainless steel gasketed lid to prevent evaporation.
4. Three microliters of CellTiter-Glo (Promega) were added to each well.
5. Plates were incubated at room temperature for 15 min with a stainless-steel lid in place.
6. Luminescence readings were taken using PHERAstar (BMG Labtech). […]
In general terms: In qHTS, concentration-response curves come from the screen itself.

[1] abbreviates: measured here: PEO1 parental Z-AUC.

Activity calls are given as the source filed them. Calls follow the shape of the full dose curve.
Potency is read from the fitted curve at half-maximal effect.

As to `Cc1[nH]c2ccccc2c1CCNCc1ccc(/C=C/C(=O)NO)cc1`, the Potency is 77.6 nM (active). The Z-AUC under setting [1] was -1.48. Further, the Z-AUC (measured here: PEO4 Z-AUC) is -1.35.

In the case of `COc1cccc(OCCCN)c1-c1cc(Nc2cnc(C#N)cn2)n[nH]1`, the Potency is 4.9 nM (active). The Z-AUC under setting [1] is -2.4. Also, the Z-AUC (measured here: PEO4 Z-AUC) is -2.98.

Take `COc1cc2c(cc1OCCCN1CCCC1)N=C(N)C21CCC1`: the Z-AUC was -0.834 (inactive). In addition, the Z-AUC under setting [1] was -0.0136. Where the note is “measured here: PEO4 Z-AUC”, the Z-AUC was -0.411.

As for `CN[C@H]1CC[C@@H](c2ccc(Cl)c(Cl)c2)c2ccccc21`, the Z-AUC was 0.0758 (inactive). Moreover, the Z-AUC under setting [1] amounted to 0.141. In addition, where the note is “measured here: PEO4 Z-AUC”, the Z-AUC is -0.265.

In the case of `Cn1cc(-c2ccc(S(=O)(=O)n3ccc(/C=C/C(=O)Nc4ccccc4N)c3)cc2)cn1`, the Z-AUC was 0.896 (inactive). Also, under setting [1], the Z-AUC came to 1.17. Moreover, where the note is “measured here: PEO4 Z-AUC”, the Z-AUC was determined as 0.999.

As to `OC(c1ccc(-c2ccc(CN3CCN(Cc4ccncc4)CC3)cc2)c(F)c1)(C(F)(F)F)C(F)(F)F`, the Z-AUC is -1.4 (inactive). Further, the Z-AUC under setting [1] is -0.566. Besides, the Z-AUC (measured here: PEO4 Z-AUC) is -0.000497.

Take `COc1cc2c(cc1OC(C)C)[C@H](c1ccc(Cl)cc1)N(c1ccc(N(C)CC3CCC(N4CCN(C)C(=O)C4)CC3)cc1)C(=O)C2` (some centres not stated): the Z-AUC is 0.694 (inactive). Under setting [1], the Z-AUC came out at 0.366. Besides, where the note is “measured here: PEO4 Z-AUC”, the Z-AUC amounted to 0.545.

Consider `CCCOc1ccc(CCc2nc3cc(-c4c(C)noc4C)ccc3n2CCN2CCOCC2)cc1`, for which the Z-AUC is -0.591 (inactive). Also, the Z-AUC under setting [1] is -0.719. The Z-AUC (measured here: PEO4 Z-AUC) was -0.728.

Take `COc1ccccc1C(=O)Nc1cc2c(cc1N1CCCC1)n(C)c(=O)n2C`: the Z-AUC is -1.16 (inactive). For the same compound, the Z-AUC under setting [1] is -0.583. Also, the Z-AUC (measured here: PEO4 Z-AUC) is -0.727.

`C=CCNC1=C2C[C@@H](C)C[C@H](OC)[C@H](O)[C@@H](C)/C=C(\C)[C@H](OC(N)=O)[C@@H](OC)/C=C\C=C(/C)C(=O)NC(=CC1=O)C2=O`: the Z-AUC is -0.418 (inactive). Moreover, under setting [1], the Z-AUC was -0.98. In addition, the Z-AUC (measured here: PEO4 Z-AUC) is -0.867.

Turning to `CC(C)C[C@H](CO)Nc1nc(S[C@@H](C)c2ccccc2)nc2nc(N)sc12`, the Z-AUC is -0.387 (inactive). Besides, the Z-AUC under setting [1] is -0.481. Moreover, under “measured here: PEO4 Z-AUC”, the Z-AUC was -0.0726.

For `CS(=O)(=O)Nc1cc2occ(NC=O)c(=O)c2cc1Oc1ccccc1`, the Z-AUC is 0.738 (inactive). Further, the Z-AUC under setting [1] was 0.631. In addition, the Z-AUC (measured here: PEO4 Z-AUC) was 0.731.

`COc1ccc(-n2c(SCCCN3C(=O)c4cccc5cccc(c45)C3=O)nnc2-c2ccncc2)cc1`: the Z-AUC is 0.836 (inactive). The Z-AUC under setting [1] turned out to be 0.296. Further, where the note is “measured here: PEO4 Z-AUC”, the Z-AUC is 0.916.

Take `C[C@@H]1COCCN1c1cc(=O)n2c(n1)N(Cc1cncc(Cl)c1)[C@H](C(F)(F)F)CC2`: the Z-AUC was -0.103 (inactive). For the same compound, the Z-AUC under setting [1] was -0.0406. Besides, the Z-AUC (measured here: PEO4 Z-AUC) is -0.0495.

(Values after PubChem BioAssay (NCATS).)
